The list is not random: actives were taken first. Their share in the collection is about 10%.
Gal4-VP16 FLuc = inhibits Gal4-VP16 luciferase reporter, ROR gamma counter-screen. Drosophila S2 Gal4-VP16 UAS-luciferase, luminescence, 20 h. Potency, µM (top dose mostly 53.6 µM), for the others: at the top dose activity, negative = inhibition, usual class: inhibitors. hit rate 3.5% among 310,000;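 also: Gal4-VP16 expression switched on by copper sulfate through the metallothionein promoter; % is scaled to controls: 0 for no effect and ±100 for the full control effect; nearly all actives have a fitted effect of over 50% in size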
MCF10A rerep = DNA re-replication induction in MCF 10a cells. MCF 10A DNA re-replication, Hoechst nuclear intensity, 48 h. hit rate 2.9% among 350,000. Potency, µM (doses to about 46.1 µM), for inactives: at the highest dose activity, positive = re-replication, usual class: activators; also: % of control where 0% means no effect; nearly all actives have a fitted effect of over 50% in size
SW480 rerep = induces DNA re-replication in SW480 colon adenocarcinoma cells; SW480 DNA re-replication, Hoechst DNA content imaging, 48 h; Potency, µM (highest dose often 46.1 µM), inactives show at the top dose re-replication activation, most hits filed as activators; hit rate 1.8% among 340,000; also: % of control where 0% means no effect; nearly all actives have a fitted effect of over 55% in size
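Compounds, transferred as 23 nL by pin tool, were incubated with cells for 48 hr; DNA content per nucleus was then quantified by Hoechst staining and fluorescence plate imaging.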
KB-3-1 cytotox = kills parental KB-3-1 adenocarcinoma cells; KB-3-1 viability, CellTiter-Glo ATP luminescence, 72 h; Potency, µM (doses to about 46.1 µM), actives largely listed as cytotoxic; hit rate 1.4% among 400,000; AID 1347075; also: % is scaled to controls: 0 for no effect and ±100 for the full control effect; nearly all actives have a fitted effect of over 60% in size
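72 h, 37 °C compound treatment of KB-3-1 parental cells; CellTiter-Glo added, 10 min, luminescence read. Data corrected against DMSO-only plates and normalized before curve fitting.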
KB-V1 cytotox = KB-V1 MDR subline cytotoxicity. AID 1347076. Potency, µM (titrated, usually from 46.1 µM), hits mostly cytotoxic. KB-V1 MDR cells viability, CellTiter-Glo, 72 h. hit rate 3.4% among 400,000; also: % is scaled to controls: 0 for no effect and ±100 for the full control effect; nearly all actives have a fitted effect of over 60% in size
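qHTS viability screen in drug-selected KB-V1 MDR cells: 72 h compound treatment at 37 degrees C, ATP luminescence end point.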
RORg inh = blocks mouse ROR gamma transcriptional activity; P51450; Drosophila S2 Gal4-RORgamma UAS-luciferase reporter, 20 h; Potency, µM (titrated, usually from 53.6 µM), inactives show top-dose activity change, negative = inhibition, actives largely listed as inhibitors; hit rate 5.4% among 310,000; also: % is scaled to controls: 0 for no effect and ±100 for the full control effect; nearly all actives have a fitted effect of over 60% in size
Target sequence (P51450 whole entry, looked up, the tested form may be a part): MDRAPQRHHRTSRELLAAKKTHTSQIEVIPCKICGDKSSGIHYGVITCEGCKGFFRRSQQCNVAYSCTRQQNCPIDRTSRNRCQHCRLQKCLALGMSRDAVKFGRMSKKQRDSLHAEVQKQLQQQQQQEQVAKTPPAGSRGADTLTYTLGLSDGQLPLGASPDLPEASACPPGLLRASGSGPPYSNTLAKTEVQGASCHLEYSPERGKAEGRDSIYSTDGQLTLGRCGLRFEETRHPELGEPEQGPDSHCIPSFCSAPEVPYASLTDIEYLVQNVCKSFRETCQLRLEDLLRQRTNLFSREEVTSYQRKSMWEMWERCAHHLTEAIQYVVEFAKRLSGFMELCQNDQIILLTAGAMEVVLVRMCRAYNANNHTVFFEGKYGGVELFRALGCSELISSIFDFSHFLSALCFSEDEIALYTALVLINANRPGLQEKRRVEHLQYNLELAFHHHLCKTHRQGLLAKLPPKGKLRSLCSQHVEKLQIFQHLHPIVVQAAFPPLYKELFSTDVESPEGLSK
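Drosophila S2 cells stably expressing Gal4-DBD/mouse RORγ fusion under metallothionein promoter plus UAS-luciferase; compound 1 h, then 700 uM CuSO4 induction for 20 h at ambient temperature; inhibition read as reduced luminescence.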
Starred values were filed as active, the others as inactive; i = inactive; ? = inconclusive; · = no result given; [ ] = dose if it differs, or a comment. Calls follow the shape of the dose curve; as a rule, active = well fitted curve in the direction sought with a large enough effect; inconclusive = small, poorly fitted or top-dose-only effect, or another doubt; inactive = no such curve, though single readings can be large; an effect the other way counts as inactive or inconclusive. Potency is read from the fitted curve at half-maximal effect.

SMILES | Gal4-VP16 FLuc | MCF10A rerep | SW480 rerep | KB-3-1 cytotox | KB-V1 cytotox | RORg inh
COc1ccc(/C=N/NC(=O)c2cccnc2)cc1CSc1ccccn1 | 7% | 13µM* | 13µM* | ? | ? | -4%
COc1cc2nc(CC(C)C)n(NC(=O)c3ccccc3Br)c(=O)c2cc1OC | 0% | 6.5µM* | 0% | i | i | 30%
O=[N+]([O-])c1ccc(S(=O)(=O)c2ccccc2)nc1 | 3.5µM* | ? | -13% | i | i | ?
Cc1cccc(NC(=O)c2cc(-c3cccnc3)nc3c(C)cccc23)n1 | 7% | 16µM* | 2% | i | ? | 28%
Cc1ccc(C(=O)N/N=C/c2cc(Br)ccc2O)cn1 | 1.1µM* | 3% | 2% | ? | i | 2.5µM*
O=c1cc(-c2ccccc2)nc(SCc2ccc(F)cc2)[nH]1 | ? | -3% | -5% | i | i | -24%
CC1Cc2ccccc2N1C(=O)c1ccc2snnc2c1 (centres undefined) | -2% | -28% | -2% | i | i | 2%
CCOC(=O)c1nc(Nc2ccc(C(=O)OCC(C)C)cc2)c2ccccc2n1 | · | · | · | i | i | ·
COc1nc(N/N=C/c2ccc(-c3ccccc3[N+](=O)[O-])o2)nc(N2CCOCC2)n1 | -20% | 10µM* | ? | ? | ? | 13%
COc1cc(Cn2c3ccc(NC(=O)NCc4ccc(F)cc4)cc3c(=O)n2C)ccc1F | · | · | · | 9.2µM* | i | ·
CCCOC(=S)NC(=O)c1sc2ccccc2c1Cl | -9% | 15% | 18% | i | i | 1%
COc1cc(/C=N/NC(=O)c2cccnc2)cc(Br)c1O | -5% | ? | 2% | i | ? | ?
COc1ccc(N2CCN(C(CNC(=O)C(=O)NCCC3=CCCCC3)c3ccco3)CC2)cc1 (centres undefined) | -12% | 15% | 10% | i | 2.6µM* | 3%
C=CCN1C(=O)N/C(=C/c2ccc(N3CCOCC3)o2)C1=O | 5µM* | 5.8µM* | 5.8µM* | · | · | 7.1µM*
CCOC(=O)C1=C(C)n2c(s/c(=C/c3cccc([N+](=O)[O-])c3)c2=O)=NC1c1ccc(O)c(OC)c1 (centres undefined) | 24% | 16µM* | ? | ? | 18µM* | 14%
CC(C)Oc1ccc(CNC(=O)CC(c2ccccc2)c2cc(Cl)ccc2O)cc1 (centres undefined) | -8% | ? | 18% | i | 23µM* | ?
COc1ccc(CNC(=O)C2CCN(S(=O)(=O)c3c(C)n[nH]c3C)CC2)cc1 | 0% | -2% | -1% | i | i | 19%
O=C(c1ccco1)N1CCN(C(=O)c2cccs2)CC1 | -5% | 1.8µM* | 6.5µM* | i | i | 18%
O=C1CN(C(=O)c2ccc(S(=O)(=O)N3CCCCC3)cc2)C(c2ccc(F)cc2)c2cc(Br)ccc2N1 (centres undefined) | · | · | · | i | i | ·
COc1ccc(/C=C2/CCC(CN3CCOCC3)C2=O)cc1 (centres undefined) | · | ? | 15µM* | ? | ? | ·
CN(C)c1ccc(C(=S)NC2CCCCC2)cc1 | 3% | 3% | -12% | i | i | 8.9µM*
CC1CCN(c2nn3c(=O)c(C(=O)NC(C)C)cnc3s2)CC1 | · | · | · | i | i | ·
CCOC(=O)c1ccc(NC(=O)Nc2ccc3c(c2)OCCO3)cc1 | -12% | -4% | 3% | ? | 15µM* | 86%
CCCN(CCC)CCCNC(=O)Cn1cnc2onc(-c3ccc(F)cc3)c2c1=O | · | · | · | i | i | ·
Cc1sc(NC(=O)c2ccco2)c(C(c2cccnc2)N2CCN(C)CC2)c1C (centres undefined) | 6% | ? | -4% | i | i | 21%
SMILES | Gal4-VP16 FLuc | MCF10A rerep | SW480 rerep | KB-3-1 cytotox | KB-V1 cytotox | RORg inh
COc1ccccc1OCC(=O)Nc1oc(-c2ccccc2)c(-c2ccccc2)c1C#N | -71% | ? | -7% | i | ? | -36%
Cc1csc(NC(=O)c2ccc(C(=O)Nc3nc(C)cs3)cc2)n1 | 3% | · | · | · | · | 1%
CCCN(CCc1cccs1)[C@H]1CCc2c(O)cccc2C1 | -15% | 5% | 9% | · | · | -1%
COc1ccccc1N1CCN(S(=O)(=O)CCNC(=O)c2cc(OC)c(OC)c(OC)c2)CC1 | -2% | ? | ? | 6.5µM* | i | 0%
CCCCCC/C(=N/O)c1ccccn1 | 16µM* | ? | ? | i | i | 5µM*
Cc1ccc(/C=C/C(=O)NC(=S)Nc2ccccc2C(=O)NC2CCCCC2)cc1 | -20% | ? | 2% | i | i | ?
CCCCC12CN3CC(C)(CN(C1)C31C(=O)N(C)c3ccc(C)cc31)C2=O (centres undefined) | -10% | 21% | 15% | i | 9.2µM* | -28%
N#Cc1ccc(NS(=O)(=O)c2ccc3c(c2)CCC(=O)N3)cc1 | · | · | · | i | ? | ·
CCCC(=O)NC(c1ccc(OC)c(OC)c1)c1c(O)ccc2ccccc12 (centres undefined) | 0% | -6% | 0% | i | ? | 31%
c1ccc(-c2ccc(-c3nc(-c4ccncc4)no3)cc2)cc1 | -3% | 15µM* | 15% | i | ? | 14%
